Results filed as inconclusive are left out. Calls of active or inactive are those of the source. Calls follow the shape of the dose curve; as a rule, active = well fitted curve in the direction sought with a large enough effect; inconclusive = small, poorly fitted or top-dose-only effect, or another doubt; inactive = no such curve, though single readings can be large; an effect the other way counts as inactive or inconclusive.
Target: alpha-glucosidase (Oryza sativa, rice) (UniProt Q653V4)
Test: Counterscreen for Glucocerebrosidase Inhibitors: qHTS Assay for Rice alpha-Glucosidase at pH 5.0 (AID 997);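 also: 0% = full activity with enzyme and -100% = basal without enzyme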
Conditions: rice alpha-glucosidase enzyme activity; series mostly up to 76.9 µM; activity change, negative = inhibition: at the top concentration
Method in brief: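 Endpoint fluorogenic assay at pH 5.0: compounds (0.7 nM to 77 uM) titrated against 4 nM rice enzyme and 400 uM 4-MU-alpha-glucoside for 20 min at room temperature; NaOH/glycine stop, read ex 365/em 440 nm, Hill-fitted AC50.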
For `CN(C)C(=O)Oc1ccc[n+](C)c1`, the “activity change, negative = inhibition” value was 0.967% (inactive). With `C[C@]12C=CC(=O)C=C1CC[C@H]1[C@@H]3C[C@@H](O)[C@](O)(C(=O)CO)[C@@]3(C)C[C@H](O)[C@@]12F` the “activity change, negative = inhibition” value was -2.77% (inactive). In the case of `C[n+]1cc2c3c(ccc2c2ccc4cc5c(cc4c21)OCO5)OCO3`, the “activity change, negative = inhibition” value is reported as -1.05% (inactive). In the case of `CNCCCN1c2ccccc2CCc2ccccc21`, the “activity change, negative = inhibition” value is reported as 2.34% (inactive). With `Nc1ncn([C@@H]2O[C@H](CO)[C@@H](O)[C@H]2O)c(=O)n1` the “activity change, negative = inhibition” value was 0.883% (inactive). In the case of `O=C1CC2(CCCC2)CC(=O)N1CCCCN1CCN(c2ncccn2)CC1`, the “activity change, negative = inhibition” value is reported as -2.04% (inactive). In the case of `C[N+](C)(C)CCOC(=O)CCC(=O)OCC[N+](C)(C)C`, the “activity change, negative = inhibition” value is reported as 0.669% (inactive). In the case of `C(=C\c1ccccc1)/CN1CCN(C(c2ccccc2)c2ccccc2)CC1`, the “activity change, negative = inhibition” value is reported as -1.02% (inactive). For `Cc1nc2c([nH]1)c(=O)n(C)c(=O)n2Cc1ccco1`, the “activity change, negative = inhibition” value was 0.8% (inactive). In the case of `CCC(=O)c1ccc2c(c1)N(CCCN(C)C)c1ccccc1S2`, the “activity change, negative = inhibition” value is reported as -3.15% (inactive). In the case of `CSc1ccc(C(=O)c2[nH]c(=O)[nH]c2C)cc1`, the “activity change, negative = inhibition” value is reported as -5.41% (inactive). For `C[C@]12CCC(=O)C=C1CC[C@@H]1[C@@H]2C(=O)C[C@@]2(C)[C@H]1CC[C@]2(O)C(=O)CO`, the “activity change, negative = inhibition” value was -0.166% (inactive). With `CN1CCN(CC(=O)N2c3ccccc3C(=O)Nc3cccnc32)CC1` the “activity change, negative = inhibition” value was -7.03% (inactive). In the case of `CCc1cccc(N(C)C(N)=Nc2cccc3ccccc23)c1`, the “activity change, negative = inhibition” value is reported as -7.15% (inactive). In the case of `Brc1c(NC2=NCCN2)ccc2nccnc12`, the “activity change, negative = inhibition” value is reported as -4.05% (inactive). In the case of `O=C(CCCN1CCC(O)(c2cccc(C(F)(F)F)c2)CC1)c1ccc(F)cc1`, the “activity change, negative = inhibition” value is reported as -2.37% (inactive). With `CN(C)C(=O)Oc1cccc([N+](C)(C)C)c1` the “activity change, negative = inhibition” value was -6.35% (inactive). For `C[C@H](CS)C(=O)N1CCC[C@H]1C(=O)O`, the “activity change, negative = inhibition” value was -3.06% (inactive).

Target: DNA repair nuclease/redox regulator APEX1 (Homo sapiens) (UniProt P27695)
Sequence (P27695 whole entry, looked up): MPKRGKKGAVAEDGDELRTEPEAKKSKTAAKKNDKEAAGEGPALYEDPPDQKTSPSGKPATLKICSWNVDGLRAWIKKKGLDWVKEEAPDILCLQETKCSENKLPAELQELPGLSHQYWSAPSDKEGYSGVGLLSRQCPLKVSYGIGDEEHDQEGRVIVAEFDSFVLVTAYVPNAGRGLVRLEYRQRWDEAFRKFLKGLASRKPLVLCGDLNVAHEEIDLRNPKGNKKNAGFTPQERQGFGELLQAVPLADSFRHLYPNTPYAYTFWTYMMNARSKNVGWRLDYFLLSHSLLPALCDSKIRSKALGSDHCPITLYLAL
Test: qHTS Validation Assay for Inhibitors of the Human Apurinic/apyrimidinic Endonuclease 1 (APE1) (AID 1705; also: potency is read from the fitted curve at half-maximal effect;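 as to activity change, negative = inhibition: TAMRA fluorescence gain over two minutes as APE1 cuts a quenched THF abasic duplex; % is scaled to controls: 0 for no effect and ±100 for the full control effect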)
Conditions: purified APE1 endonuclease activity, fluorescence, titration; series mostly up to 57.1 µM; activity change, negative = inhibition: at the top concentration
Method in brief: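 Read-out: TAMRA fluorescence (525 nm ex, 598 nm em) from cleavage of a quenched THF abasic-site duplex, 50 nM final; activity taken as intensity change between third and first of three reads 60 s apart.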
With `CCCNC(C)C(=O)Nc1ccccc1C` (stereo not given) the “activity change, negative = inhibition” value was 6.54% (inactive). In the case of `CN(C)C(=O)Oc1ccc[n+](C)c1`, the “activity change, negative = inhibition” value is reported as 13.5% (inactive). In the case of `C[C@]12C=CC(=O)C=C1CC[C@H]1[C@@H]3C[C@@H](O)[C@](O)(C(=O)CO)[C@@]3(C)C[C@H](O)[C@@]12F`, the “activity change, negative = inhibition” value is reported as -5.97% (inactive). With `C[n+]1cc2c3c(ccc2c2ccc4cc5c(cc4c21)OCO5)OCO3` the “activity change, negative = inhibition” value was -14.3% (inactive). For `CNCCCN1c2ccccc2CCc2ccccc21`, the “activity change, negative = inhibition” value was -1.45% (inactive). With `Nc1ncn([C@@H]2O[C@H](CO)[C@@H](O)[C@H]2O)c(=O)n1` the “activity change, negative = inhibition” value was 6.89% (inactive). With `O=C1CC2(CCCC2)CC(=O)N1CCCCN1CCN(c2ncccn2)CC1` the “activity change, negative = inhibition” value was -4.67% (inactive). For `NC(N)=N/N=C/c1c(Cl)cccc1Cl`, the “activity change, negative = inhibition” value was -9.91% (inactive). For `CN(C)C/C=C(/c1ccc(Br)cc1)c1cccnc1`, the “activity change, negative = inhibition” value was 13.1% (inactive). For `CCOC(=O)C1=C(C)NC(C)=C(C(=O)OC)C1c1cccc(Cl)c1Cl` (stereo not given), the “activity change, negative = inhibition” value was -17.1% (inactive). In the case of `C[N+](C)(C)CCOC(=O)CCC(=O)OCC[N+](C)(C)C`, the “activity change, negative = inhibition” value is reported as -2.71% (inactive). For `COc1ccc([C@@H]2Sc3ccccc3N(CCN(C)C)C(=O)[C@@H]2OC(C)=O)cc1`, the “activity change, negative = inhibition” value was 0.646% (inactive). For `C(=C\c1ccccc1)/CN1CCN(C(c2ccccc2)c2ccccc2)CC1`, the “activity change, negative = inhibition” value was -5.5% (inactive). For `Cc1nc2c([nH]1)c(=O)n(C)c(=O)n2Cc1ccco1`, the “activity change, negative = inhibition” value was 2.53% (inactive). For `OCCN1CCN(CC/C=C2/c3ccccc3Sc3ccc(C(F)(F)F)cc32)CC1`, the “activity change, negative = inhibition” value was 8.61% (inactive). For `COCCCC/C(=N\OCCN)c1ccc(C(F)(F)F)cc1`, the “activity change, negative = inhibition” value was -0.484% (inactive). For `CCC(=O)c1ccc2c(c1)N(CCCN(C)C)c1ccccc1S2`, the “activity change, negative = inhibition” value was -3.17% (inactive). In the case of `NS(=O)(=O)c1cc2c(cc1Cl)NC(C1CC3C=CC1C3)NS2(=O)=O` (stereo not given), the “activity change, negative = inhibition” value is reported as -13.2% (inactive). For `CSc1ccc(C(=O)c2[nH]c(=O)[nH]c2C)cc1`, the “activity change, negative = inhibition” value was -10.8% (inactive). For `C[C@]12CCC(=O)C=C1CC[C@@H]1[C@@H]2C(=O)C[C@@]2(C)[C@H]1CC[C@]2(O)C(=O)CO`, the “activity change, negative = inhibition” value was -0.816% (inactive). For `NC(=O)c1ncn([C@@H]2O[C@H](CO)[C@@H](O)[C@H]2O)c1O`, the “activity change, negative = inhibition” value was 7.54% (inactive). With `CN1CCN(CC(=O)N2c3ccccc3C(=O)Nc3cccnc32)CC1` the “activity change, negative = inhibition” value was 19.5% (inactive). For `Cc1nnc(SCC2=C(C(=O)O)N3C(=O)[C@@H](NC(=O)Cn4cnnn4)[C@H]3SC2)s1`, the “activity change, negative = inhibition” value was 8.12% (inactive). For `CCc1cccc(N(C)C(N)=Nc2cccc3ccccc23)c1`, the “activity change, negative = inhibition” value was 1.9% (inactive). With `Brc1c(NC2=NCCN2)ccc2nccnc12` the “activity change, negative = inhibition” value was -4.21% (inactive). In the case of `CC(=O)OCC1=C(C(=O)O)N2C(=O)[C@@H](NC(=O)Cc3cccs3)[C@H]2SC1`, the “activity change, negative = inhibition” value is reported as -6.12% (inactive). In the case of `CC(=O)[C@]1(O)Cc2c(O)c3c(c(O)c2[C@@H](O[C@H]2C[C@H](N)[C@H](O)[C@H](C)O2)C1)C(=O)c1ccccc1C3=O`, the Potency is reported as 14.1 µM (active). For `CN(C)CC[C@@H](c1ccc(Br)cc1)c1ccccn1`, the “activity change, negative = inhibition” value was 2.82% (inactive). In the case of `O=C(CCCN1CCC(O)(c2cccc(C(F)(F)F)c2)CC1)c1ccc(F)cc1`, the “activity change, negative = inhibition” value is reported as -9.39% (inactive). In the case of `CN(C)C(=O)Oc1cccc([N+](C)(C)C)c1`, the “activity change, negative = inhibition” value is reported as 3.26% (inactive). For `CC(C)(C)NCC(O)c1cc(O)cc(O)c1` (stereo not given), the “activity change, negative = inhibition” value was 8.53% (inactive). For `C[C@H](CS)C(=O)N1CCC[C@H]1C(=O)O`, the “activity change, negative = inhibition” value was -2.98% (inactive).

Tested on: not listed separately
Test: Counterscreen for APE1 Inhibitors: Fluorescent Dye Displacement Validation Assay (AID 1707);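 also: plate controls were ThO with dsDNA and no compound for no effect and ThO without dsDNA for full effect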
Conditions: fluorescent dye displacement from DNA; series mostly up to 57.1 µM; activity change, negative = inhibition: at the top concentration
Method in brief: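 Signal: ThO fluorescence (ex 480 nm/em 540 nm) on binding 50 nM dsDNA; displacement by test compound reduces it. Conditions: 250 nM dye, 50 mM Tris-HCl pH7.5, 2 mM MgCl2, 50mM NaCl, 0.01% Tween-20.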
For `CCCNC(C)C(=O)Nc1ccccc1C` (stereo not given), the “activity change, negative = inhibition” value was 1.8% (inactive). For `CN(C)C(=O)Oc1ccc[n+](C)c1`, the “activity change, negative = inhibition” value was 1.68% (inactive). In the case of `C[C@]12C=CC(=O)C=C1CC[C@H]1[C@@H]3C[C@@H](O)[C@](O)(C(=O)CO)[C@@]3(C)C[C@H](O)[C@@]12F`, the “activity change, negative = inhibition” value is reported as 1.87% (inactive). In the case of `CNCCCN1c2ccccc2CCc2ccccc21`, the “activity change, negative = inhibition” value is reported as 2.47% (inactive). With `Nc1ncn([C@@H]2O[C@H](CO)[C@@H](O)[C@H]2O)c(=O)n1` the “activity change, negative = inhibition” value was 2.34% (inactive). With `O=C1CC2(CCCC2)CC(=O)N1CCCCN1CCN(c2ncccn2)CC1` the “activity change, negative = inhibition” value was -1.16% (inactive). With `NC(N)=N/N=C/c1c(Cl)cccc1Cl` the “activity change, negative = inhibition” value was 1.2% (inactive). With `CN(C)C/C=C(/c1ccc(Br)cc1)c1cccnc1` the “activity change, negative = inhibition” value was 0.419% (inactive). For `CCOC(=O)C1=C(C)NC(C)=C(C(=O)OC)C1c1cccc(Cl)c1Cl` (stereo not given), the “activity change, negative = inhibition” value was -1.03% (inactive). With `C[N+](C)(C)CCOC(=O)CCC(=O)OCC[N+](C)(C)C` the “activity change, negative = inhibition” value was 3.38% (inactive). In the case of `COc1ccc([C@@H]2Sc3ccccc3N(CCN(C)C)C(=O)[C@@H]2OC(C)=O)cc1`, the “activity change, negative = inhibition” value is reported as -0.826% (inactive). In the case of `C(=C\c1ccccc1)/CN1CCN(C(c2ccccc2)c2ccccc2)CC1`, the “activity change, negative = inhibition” value is reported as 1.88% (inactive). In the case of `Cc1nc2c([nH]1)c(=O)n(C)c(=O)n2Cc1ccco1`, the “activity change, negative = inhibition” value is reported as 1.28% (inactive). For `OCCN1CCN(CC/C=C2/c3ccccc3Sc3ccc(C(F)(F)F)cc32)CC1`, the “activity change, negative = inhibition” value was -1.14% (inactive). For `COCCCC/C(=N\OCCN)c1ccc(C(F)(F)F)cc1`, the “activity change, negative = inhibition” value was -0.395% (inactive). With `CCC(=O)c1ccc2c(c1)N(CCCN(C)C)c1ccccc1S2` the “activity change, negative = inhibition” value was -2.19% (inactive). In the case of `NS(=O)(=O)c1cc2c(cc1Cl)NC(C1CC3C=CC1C3)NS2(=O)=O` (stereo not given), the “activity change, negative = inhibition” value is reported as -1.05% (inactive). For `CSc1ccc(C(=O)c2[nH]c(=O)[nH]c2C)cc1`, the “activity change, negative = inhibition” value was 2% (inactive). In the case of `C[C@]12CCC(=O)C=C1CC[C@@H]1[C@@H]2C(=O)C[C@@]2(C)[C@H]1CC[C@]2(O)C(=O)CO`, the “activity change, negative = inhibition” value is reported as 0.736% (inactive). In the case of `NC(=O)c1ncn([C@@H]2O[C@H](CO)[C@@H](O)[C@H]2O)c1O`, the “activity change, negative = inhibition” value is reported as 2.24% (inactive). With `CN1CCN(CC(=O)N2c3ccccc3C(=O)Nc3cccnc32)CC1` the “activity change, negative = inhibition” value was 0.642% (inactive). For `Cc1nnc(SCC2=C(C(=O)O)N3C(=O)[C@@H](NC(=O)Cn4cnnn4)[C@H]3SC2)s1`, the “activity change, negative = inhibition” value was 3.65% (inactive). For `CCc1cccc(N(C)C(N)=Nc2cccc3ccccc23)c1`, the “activity change, negative = inhibition” value was -3.42% (inactive). In the case of `Brc1c(NC2=NCCN2)ccc2nccnc12`, the “activity change, negative = inhibition” value is reported as 2.55% (inactive). In the case of `CC(=O)OCC1=C(C(=O)O)N2C(=O)[C@@H](NC(=O)Cc3cccs3)[C@H]2SC1`, the “activity change, negative = inhibition” value is reported as 3.77% (inactive). In the case of `CN(C)CC[C@@H](c1ccc(Br)cc1)c1ccccn1`, the “activity change, negative = inhibition” value is reported as -1.43% (inactive). With `O=C(CCCN1CCC(O)(c2cccc(C(F)(F)F)c2)CC1)c1ccc(F)cc1` the “activity change, negative = inhibition” value was -0.627% (inactive). In the case of `CN(C)C(=O)Oc1cccc([N+](C)(C)C)c1`, the “activity change, negative = inhibition” value is reported as -0.748% (inactive). With `CC(C)(C)NCC(O)c1cc(O)cc(O)c1` (stereo not given) the “activity change, negative = inhibition” value was 1.62% (inactive). For `C[C@H](CS)C(=O)N1CCC[C@H]1C(=O)O`, the “activity change, negative = inhibition” value was 0.738% (inactive).
